Activity calls are given as the source filed them. How the source made its calls, unless noted: active means hit-call score of the fitted dose curve at least 0.9, where 1 is the maximum; inconclusive means response in the unintended direction; inactive means score below 0.9.

The target in one test is Peroxisome proliferator-activated receptor gamma (Homo sapiens) (UniProt P37231). Briefly: OT_PPARg_PPARgSRC1_1440: Odyssey Thera (OT) 24-hour Protein-Complementation Assay for Peroxisome Proliferator-activated Receptor Gamma/ SRC-1 Co-activator (AID 2283388).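 Further: nuclear to cytoplasmic ratio of reconstituted Venus YFP fluorescence in fixed imaged cells.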
Chain of Peroxisome proliferator-activated receptor gamma (Homo sapiens) (P37231 whole entry, looked up): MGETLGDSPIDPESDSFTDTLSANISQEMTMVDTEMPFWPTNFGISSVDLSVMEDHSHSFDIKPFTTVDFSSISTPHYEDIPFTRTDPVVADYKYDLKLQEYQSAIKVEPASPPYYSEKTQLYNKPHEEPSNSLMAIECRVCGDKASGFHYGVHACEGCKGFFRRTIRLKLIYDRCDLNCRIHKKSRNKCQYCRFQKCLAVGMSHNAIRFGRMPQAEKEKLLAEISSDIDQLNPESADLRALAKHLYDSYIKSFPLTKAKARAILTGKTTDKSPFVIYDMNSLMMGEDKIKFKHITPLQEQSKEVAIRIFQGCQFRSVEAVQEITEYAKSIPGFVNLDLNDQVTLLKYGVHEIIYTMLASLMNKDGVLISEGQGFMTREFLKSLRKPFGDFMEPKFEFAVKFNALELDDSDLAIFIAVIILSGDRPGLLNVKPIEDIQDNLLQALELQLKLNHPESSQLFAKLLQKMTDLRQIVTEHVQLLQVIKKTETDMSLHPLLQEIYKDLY
Conditions: not given
Summed up: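 Readout: nuclear-to-cytoplasmic 488 nm fluorescence ratio, ≥350 cells per image, 8 images per well, after 24 h compound exposure of HEK293T expressing PPARg/SRC-1 split-YFP fusions. Activity fitted in positive direction against DMSO.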
On to `Nc1ccc(N)cc1`, for which the compound was classed as inactive.

Regarding `CCOCn1c(-c2ccc(Cl)cc2)c(C#N)c(Br)c1C(F)(F)F`, the result was inactive.

As for `CCC[CH2][Sn]([CH2]CCC)([CH2]CCC)[CH2]CCC`, the compound was classed as inactive.

With `COC(=O)Nc1cccc(OC(=O)Nc2cccc(C)c2)c1`, the compound was called inactive.

With `Cc1cc(Cl)ccc1OCCCC(=O)O`, the call was inactive.

Turning to `O=C(CBr)c1ccc(O)cc1`, the result was inactive.

For the compound `O=C(NC(=O)c1c(F)cccc1F)Nc1cc(Cl)c(OC(F)(F)C(F)C(F)(F)F)cc1Cl` (stereo not drawn), the result was inactive.

Regarding `CCCSP(=S)(OCC)Oc1ccc(SC)cc1` (stereo not drawn), the call was inactive.

As to `Oc1cc(Cl)c(Cl)cc1Cl`, the compound was classed as inactive.

In the case of `O=c1nc(O)n(Cl)c(=O)n1Cl`, the compound was classed as inactive.

In the case of `CCCCCCCCCCCCN(C)C`, the outcome was inactive.

In the case of `O=C(O)C1(c2ccc3c(c2)OC[C@H](Cc2ccc(-c4ccccc4)cc2)[C@H]3O)CCCC1`, the result was inactive.

Turning to `N#Cc1cccnc1`, the compound was called inactive.

With `Clc1cccc(Cl)c1Cl`, the outcome was inactive.

Take `O=c1[nH]c(=O)n(Cl)c(=O)n1Cl`: the result was inactive.

Regarding `C=CCN=C=S`, the compound was called inactive.

For the compound `O=C(NC(=O)c1c(F)cccc1F)Nc1ccc(Cl)cc1`, the call was inactive.

On to `Nc1ncn[nH]1`, for which the outcome was inactive.

As to `CCOP(=S)(OCC)O/N=C(\C#N)c1ccccc1`, the call was inactive.

For the compound `CC1(C)[C@H](C(=O)O[C@H](C#N)c2cccc(Oc3ccccc3)c2)[C@@H]1/C=C(\Cl)C(F)(F)F`, the outcome was inactive.

As for `OCCCCO`, the outcome was inactive.

For the compound `COCCl`, the compound was classed as inactive.

Turning to `COc1nn(C(=O)NS(=O)(=O)c2ccccc2OC(F)(F)F)c(=O)n1C`, the result was inactive.

Regarding `Cc1cc(Cl)ccc1O`, the compound was classed as inactive.

On to `O=S1(=O)OC(c2cc(Br)c(O)c(Br)c2)(c2cc(Br)c(O)c(Br)c2)c2ccccc21`, for which the AC50 is 51.9 µM (active).

As for `O=C(CCl)Nc1ccccc1`, the compound was called inactive.

Regarding `O=S1OC[C@@H]2[C@H](CO1)[C@]1(Cl)C(Cl)=C(Cl)[C@@]2(Cl)C1(Cl)Cl` (stereo partly drawn), the result was inactive.

For the compound `O=C(O)COc1cc(Cl)c(Cl)cc1Cl`, the compound was called inactive.

Read-out in a further test: not listed separately
The test is described as follows: CEETOX_H295R_11DCORT: CeeTox H295R High-throughput Steroidogenesis Assay for 11-Deoxycortisol (11DCORT) (AID 2283432; active means hit-call score of the fitted dose curve at least 0.9, where 1 is the maximum; inactive means score below 0.9;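 on AC50: 11-deoxycortisol secreted into the medium measured by LC-MS/MS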). Conditions: actives raise or lower the signal. The procedure, abridged:
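Adrenal carcinoma line H295R, run per OECD 456 with minor changes, was forskolin-stimulated (10 uM, 48 h) before a 48 h chemical exposure at 0.1% DMSO. Secreted 11-deoxycortisol was quantified by HPLC-MS/MS.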
Take `CCOCn1c(-c2ccc(Cl)cc2)c(C#N)c(Br)c1C(F)(F)F`: the AC50 is 15.3 µM (active).

Take `COC(=O)Nc1cccc(OC(=O)Nc2cccc(C)c2)c1`: the AC50 was 9.94 µM (active).

As to `CCCCCCCCCCCCN(C)C`, the result was inactive.

As for `CC(C)=CC1C(C(=O)OCc2cccc(Oc3ccccc3)c2)C1(C)C` (stereo not drawn), the AC50 was 29.3 µM (active).

As for `CCOP(=S)(OCC)O/N=C(\C#N)c1ccccc1`, the AC50 is 82.5 µM (active).

`Cc1cc(Cl)ccc1O`: the compound was called inactive.

With `O=S1OC[C@@H]2[C@H](CO1)[C@]1(Cl)C(Cl)=C(Cl)[C@@]2(Cl)C1(Cl)Cl` (stereo partly drawn), the AC50 is 39.7 µM (active).

Read-out in a further test: not listed separately
The test is described as follows: CEETOX_H295R_OHPREG: CeeTox H295R High-throughput Steroidogenesis Assay for OH-Pregnenolone (OHPREG) (AID 2283434; active means hit-call score of the fitted dose curve at least 0.9, where 1 is the maximum; inactive means score below 0.9). Conditions: actives raise or lower the signal. Summed up:
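Human adrenal H295R cells were prestimulated 48 h with 10 uM forskolin, then exposed 48 h to chemical in 0.1% DMSO. Medium 17alpha-hydroxypregnenolone was quantified by HPLC-MS/MS after MTBE extraction; bidirectional fitting versus DMSO baseline.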
In the case of `Nc1ccc(N)cc1`, the compound was called inactive.

Take `CCOCn1c(-c2ccc(Cl)cc2)c(C#N)c(Br)c1C(F)(F)F`: the AC50 is 6.2 µM (active).

In the case of `COC(=O)Nc1cccc(OC(=O)Nc2cccc(C)c2)c1`, the AC50 is 4.29 µM (active).

With `CCCSP(=S)(OCC)Oc1ccc(SC)cc1` (stereo not drawn), the AC50 was 14 µM (active).

Take `CCCCCCCCCCCCN(C)C`: the result was inactive.

Consider `CC(C)=CC1C(C(=O)OCc2cccc(Oc3ccccc3)c2)C1(C)C` (stereo not drawn), for which the AC50 is 25.7 µM (active).

Regarding `CCOP(=S)(OCC)O/N=C(\C#N)c1ccccc1`, the outcome was inactive.

For `Cc1cc(Cl)ccc1O`, the compound was called inactive.

Regarding `O=S1OC[C@@H]2[C@H](CO1)[C@]1(Cl)C(Cl)=C(Cl)[C@@]2(Cl)C1(Cl)Cl` (stereo partly drawn), the AC50 was 12.1 µM (active).

Read-out in a further test: not listed separately
Briefly: CEETOX_H295R_OHPROG: CeeTox H295R High-throughput Steroidogenesis Assay for OH-Progesterone (OHPROG) (AID 2283435; active means hit-call score of the fitted dose curve at least 0.9, where 1 is the maximum; inactive means score below 0.9;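 on AC50: 17alpha-hydroxyprogesterone secreted into medium measured by HPLC-MS/MS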). The conditions noted are these: actives raise or lower the signal. Summed up:
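H295R, 10 uM forskolin prestim 48 h; cmpd in 0.1% DMSO 48 h; medium MTBE-extracted, HPLC-MS/MS for OH-progesterone; 7-pt std curve; bidirectional fit vs DMSO; MTT viability, chemicals diluted until viability >/=70%.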
As for `Nc1ccc(N)cc1`, the result was inactive.

On to `CCOCn1c(-c2ccc(Cl)cc2)c(C#N)c(Br)c1C(F)(F)F`, for which the AC50 was 13.2 µM (active).

With `COC(=O)Nc1cccc(OC(=O)Nc2cccc(C)c2)c1`, the outcome was inactive.

In the case of `CCCSP(=S)(OCC)Oc1ccc(SC)cc1` (stereo not drawn), the AC50 was 1.41 µM (active).

As for `CCCCCCCCCCCCN(C)C`, the compound was classed as inactive.

With `CC(C)=CC1C(C(=O)OCc2cccc(Oc3ccccc3)c2)C1(C)C` (stereo not drawn), the AC50 is 26.9 µM (active).

As to `CCOP(=S)(OCC)O/N=C(\C#N)c1ccccc1`, the result was inactive.

As for `Cc1cc(Cl)ccc1O`, the AC50 is 28.3 µM (active).

For `O=S1OC[C@@H]2[C@H](CO1)[C@]1(Cl)C(Cl)=C(Cl)[C@@]2(Cl)C1(Cl)Cl` (stereo partly drawn), the concentration at half-maximal activity (AC50) was 41.2 µM (active).

By AC50 is commonly meant the concentration giving half of the maximal activity seen.

(Values after PubChem BioAssay (EPA / NIEHS).)
